{
  "source": "PubChem BioAssay AID720518",
  "about": "(National Center for Advancing Translational Sciences (NCATS), 2013)",
  "note": "Inconclusive results are not listed. Values without a mark were called inactive. Activity calls are given as the source filed them. Calls follow the shape of the full dose curve. Potency is read from the fitted curve at half-maximal effect.",
  "data": [
    {"assay": "qHTS for Inhibitors of Cell Surface uPA Generation: Wild-type Protective Antigen (WT-PrAg) Counterscreen for Cherry-picked Compounds; as to activity (protection): 0% is about no effect", "settings": "cells, WT protective antigen toxicity counterscreen; series mostly up to 115 µM; activity (protection): at the top concentration", "units": {"activity (protection)": "%"}, "values": [
      {"smiles": "Cc1ccc(S(=O)(=O)NCC(=O)OC(C)C(=O)NCc2ccc3c(c2)OCO3)cc1", "note": "(configuration not stated)", "activity (protection)": -0.702},
      {"smiles": "CCN(CC)CC(=O)Nc1sc2c(c1C(=O)c1ccccc1OC)CCC2", "Potency": "9.27 µM (active)"},
      {"smiles": "CCN(CC(=O)Nc1c(F)cccc1F)C(=O)c1ccc(-c2ccc(C(C)=O)cc2)o1", "activity (protection)": -1.23},
      {"smiles": "CCCCN(CC)CCNC(=O)c1cc2cc3ccc(Cl)cc3nc2o1", "activity (protection)": -2},
      {"smiles": "CC(C)C(NC(=O)Cc1ccccc1)C(=O)N1CCN(c2cccc(Cl)c2)CC1", "note": "(configuration not stated)", "activity (protection)": -2.55},
      {"smiles": "COc1ccc2nc(C)cc(Nc3ccccc3O)c2c1", "activity (protection)": -2.51},
      {"smiles": "N/C(=N/OC(=O)c1ccccc1F)c1nonc1N", "activity (protection)": -1.6},
      {"smiles": "CCOc1ccc(N(CC(=O)Nc2ccc(CC)cc2)S(=O)(=O)c2c(C)[nH]c(=O)[nH]c2=O)cc1", "activity (protection)": -0.814},
      {"smiles": "N#Cc1cccc(NC(=O)Cn2cnc(S(=O)(=O)N3CCOCC3)c2)c1", "activity (protection)": -0.557},
      {"smiles": "CCc1ccc(N2CC(C(=O)Nc3ccc4c(c3)OCO4)CC2=O)cc1", "note": "(configuration not stated)", "activity (protection)": 1.62},
      {"smiles": "CC1CC(=O)Nc2ccccc2N1C(=O)Cn1cnc2ccc(Br)cc2c1=O", "note": "(configuration not stated)", "activity (protection)": 0.168},
      {"smiles": "CCC(C)C1NC(=O)C2CCCN2C(=O)C(CC(C)C)OC(=O)CCNC(=O)C(C)N(C)C(=O)C(C(C)C)N(C)C1=O", "note": "(configuration not stated)", "Potency": "3.69 µM (active)"},
      {"smiles": "CC(C)Cn1cnc2c1c(=O)[nH]c(=O)n2Cc1ccccc1", "activity (protection)": 0.91},
      {"smiles": "O=C(Nc1ccc(S(=O)(=O)N2CCOCC2)cc1)c1cc(-c2ccccc2O)n[nH]1", "activity (protection)": -0.407},
      {"smiles": "Nc1ccc(S(=O)(=O)c2ccccc2)nc1", "activity (protection)": -0.39},
      {"smiles": "CCn1nc(NS(=O)(=O)c2ccccc2)c2cc3cc(C)ccc3nc21", "activity (protection)": -1.97},
      {"smiles": "COc1cc(CNCCc2ccccc2)cc(Br)c1OCC(=O)Nc1ccccc1C", "activity (protection)": -1.07}
    ]}
  ]
}
